Common to all, as to assay type: functional
For assay [1], the system named is Plasmodium falciparum. Nature of the assay: GSK_TCMDC: Inhibition of Plasmodium falciparum 3D7 in whole red blood cells, using parasite LDH activity as an index of growth. Test compounds present at 2uM.
For assay [2], the system named is Plasmodium falciparum. Nature of the assay: GSK_TCMDC: Inhibition of Plasmodium falciparum Dd2 in whole red blood cells, using parasite LDH activity as an index of growth. Test compounds present at 2uM.
A further assay relates to HepG2. Put plainly: GSK_TCMDC: Percent inhibition of human HepG2 cell line. Test compounds present at 10uM.

A word on the Inhibition: it is the change of the read-out against control, counted positive when it falls. High values mean strong suppression, low ones little suppression. Regarding `CC(C)C(=O)ONC1=NC(=N)N(OCCCOc2cc(Cl)c(Cl)cc2Cl)C(C)(C)N1`, the Inhibition amounted to 95% in the assay on Plasmodium falciparum [1], 96% in the assay with Plasmodium falciparum [2] and 64% with HepG2.

Take `O=C(Cn1c(CCc2cccc(F)c2F)cc(=O)c2cccnc21)N(CCN1CCCC1)Cc1ccc(-c2ccc(C(F)(F)F)cc2)cc1.O=C(O)C(O)C(O)C(=O)O`: the Inhibition in the assay on Plasmodium falciparum [1] turned out to be 99%; in the assay on Plasmodium falciparum [2], 64%; with HepG2, 48%.

`O=[N+]([O-])c1ccc(N/C(=N\c2ccccc2Br)NCCOc2ccccc2)c(O)c1`: the Inhibition is reported as 88% in the assay with Plasmodium falciparum [1], 70% with Plasmodium falciparum [2] and 6% with HepG2.

Regarding `CN(C)CCN1CCN(Cc2ccc(-c3cccc(-c4nc5ccccc5[nH]4)c3)cc2)CC1.O=C(O)C(F)(F)F`, the Inhibition in the assay on Plasmodium falciparum [1] is recorded as 100%; with Plasmodium falciparum [2], 100%; with HepG2, 25%.

For the compound `O=C(O)C(F)(F)F.O=S(=O)(NCCN1CCCC1)c1ccc(-c2cccc(CNCCc3cccs3)c2)cc1`, the Inhibition worked out at 95% in the assay on Plasmodium falciparum [1], 30% in the assay with Plasmodium falciparum [2] and 41% with HepG2.

Consider `CC1CCc2c(C(=O)N3CCc4ccccc4C3)csc2C1` (stereo unspecified), for which the Inhibition in the assay on Plasmodium falciparum [1] came to 99%; in the assay on Plasmodium falciparum [2] it was 75%; in the assay on HepG2, 9%.

Regarding `O=C(Nc1cccc(CN2CCN(Cc3cccc(O)c3)CC2)c1)c1cc2ccccc2s1.O=C(O)C(F)(F)F`, the Inhibition in the assay with Plasmodium falciparum [1] is listed as 86%; in the assay on Plasmodium falciparum [2], 54%; in the assay on HepG2, 13%.

On to `COc1ccc2ccc(OC)c(CNCCCCCCNCc3c(OC)ccc4ccc(OC)cc34)c2c1.CS(=O)(=O)O`, for which the figures for the Inhibition with Plasmodium falciparum [1], in the assay with Plasmodium falciparum [2] and in the assay with HepG2 were 100%, 32% and 100%, respectively.

In the case of `COC(=O)c1cccc(CNCc2ccc(-c3ccc(-c4nc5ccccc5[nH]4)s3)cc2)c1.O=C(O)C(F)(F)F`, the Inhibition in the assay on Plasmodium falciparum [1] was 100%; with Plasmodium falciparum [2], 79%; in the assay with HepG2, 20%.

Regarding `CCCNCc1ccc(-c2ccc(CN(CCOC)C(=O)c3ccccc3)cc2)nc1.O=C(O)C(F)(F)F`, the Inhibition is 94% in the assay with Plasmodium falciparum [1], 25% with Plasmodium falciparum [2] and 16% in the assay on HepG2.

In the case of `CCOC(=O)CNC(=O)N1CCN(C(=O)NCC(=O)OCC)CC1`, the Inhibition with Plasmodium falciparum [1] turned out to be 93%; in the assay with Plasmodium falciparum [2], 0%; in the assay with HepG2 it was 0%.

Turning to `CN(Cc1ccc(C#N)cc1)C1CCN(c2cc(NC(=O)c3ccc(F)cc3)ccn2)CC1.O=C(O)C(F)(F)F`, the values for the Inhibition in the assay with Plasmodium falciparum [1], in the assay on Plasmodium falciparum [2] and in the assay on HepG2 were 86%, 10% and 24%, respectively.

On to `Cc1cc(C)nc(-n2[nH]c(C)c(Cc3ccc(C(C)(C)C)cc3)c2=O)n1`, for which the Inhibition in the assay with Plasmodium falciparum [1] amounted to 88%; with Plasmodium falciparum [2] it was 61%; with HepG2, 0%.

Consider `CN(C)S(=O)(=O)c1cc(-c2ccc3nccc(-c4cccc(S(N)(=O)=O)c4)c3c2)cnc1N`, for which the results for the Inhibition in the assay on Plasmodium falciparum [1], in the assay on Plasmodium falciparum [2] and with HepG2 were 100%, 98% and 35%, respectively.

With `O=C(/C=C/c1ccc(Cl)c(Cl)c1)NCCCCCN1CCC(NC(=O)NC2CCCCCC2)CC1`, the Inhibition in the assay on Plasmodium falciparum [1] amounted to 99%; in the assay on Plasmodium falciparum [2], 41%; with HepG2, 15%.

`CC(C)Oc1cc2c(cc1NS(=O)(=O)c1ccc(-c3cccs3)cc1)CCN(C)CC2.Cl`: the Inhibition with Plasmodium falciparum [1] is 88%; in the assay on Plasmodium falciparum [2], 9%; with HepG2 it was 9%.

For `FC(F)(F)c1ccc2[nH]c(-c3cccc(-c4cccc(CN5CCN(c6ccncc6)CC5)c4)c3)nc2c1.O=C(O)C(F)(F)F`, the Inhibition in the assay on Plasmodium falciparum [1] is 100%; with Plasmodium falciparum [2], 99%; in the assay on HepG2 it was 93%.

For `O=C(Nc1nc2ccc(Cl)cc2s1)c1csnn1`, the Inhibition is given as 96% in the assay with Plasmodium falciparum [1], 99% in the assay on Plasmodium falciparum [2] and 15% in the assay on HepG2.

In the case of `Nc1cnc(C#Cc2cc3ncnc(N(CCN4CCOCC4)c4ccc(OCc5cccc(F)c5)c(Cl)c4)c3s2)cn1`, the Inhibition came to 87% in the assay with Plasmodium falciparum [1], 57% in the assay with Plasmodium falciparum [2] and 0% in the assay with HepG2.

In the case of `CN(C)CCOc1ccc(-c2cc(-c3ccc(Cl)c(O)c3)c(-c3ccnc(N)n3)o2)cc1`, the Inhibition in the assay on Plasmodium falciparum [1] is reported as 100%; in the assay with Plasmodium falciparum [2] it was 95%; in the assay on HepG2, 43%.

`Cc1ccc(O)cc1Nc1ccnc2ccc(-c3csc(CNCCN4CCOCC4)n3)cc12`: the Inhibition with Plasmodium falciparum [1] was found to be 100%; in the assay with Plasmodium falciparum [2], 97%; in the assay on HepG2 it was 0%.

In the case of `Br.C=CCc1cccc(OC)c1OCCCON1C(=N)N=C(N)NC1(C)C`, the Inhibition in the assay on Plasmodium falciparum [1] came to 94%; with Plasmodium falciparum [2], 95%; in the assay with HepG2, 58%.

As to `Fc1cccc(-c2ccc3c(c2)CC(NCc2c[nH]c4cnccc24)C3)c1` (stereo unspecified), the figures for the Inhibition in the assay on Plasmodium falciparum [1], with Plasmodium falciparum [2] and with HepG2 were 100%, 68% and 24%, respectively.

Take `COc1cc2ncnc(Nc3ccc(OCc4ccccc4)c(C(F)(F)F)c3)c2cc1OC.Cl`: the results for the Inhibition with Plasmodium falciparum [1], with Plasmodium falciparum [2] and in the assay on HepG2 were 100%, 78% and 8%, respectively.

For the compound `NC1CCN(CCNCc2cccc(-c3ccc(-c4nc5cc(C(F)(F)F)ccc5[nH]4)cc3)c2)C1.O=C(O)C(F)(F)F` (stereo unspecified), the Inhibition is recorded as 98% in the assay with Plasmodium falciparum [1], 75% in the assay with Plasmodium falciparum [2] and 19% in the assay with HepG2.

`CNC(=O)C1Cc2c([nH]c3ccc(Br)cc23)C2(CCN(CCc3ccccc3)CC2)N1` (stereo unspecified): the results for the Inhibition with Plasmodium falciparum [1], in the assay with Plasmodium falciparum [2] and with HepG2 were 100%, 60% and 15%, respectively.

Take `CCCCCCCN1CC[C@@H](CCCc2ccnc3ccc(OCCCCNC(N)=O)cc23)[C@@H](CC)C1.O=C(O)C(=O)O`: the Inhibition turned out to be 93% with Plasmodium falciparum [1], 18% in the assay on Plasmodium falciparum [2] and 41% with HepG2.
